Data from PubChem BioAssay (EPA / NIEHS).
“And” between values parts separate entries of the source, which are not always exact repeats. Equal values may be shown once. Records with an inconclusive call do not appear. The source made the active and inactive calls. How the source made its calls, unless noted: active means hit-call score of the fitted dose curve at least 0.9, where 1 is the maximum; inactive means score below 0.9.

Key:
[1] = read-out: CD69, CD69 (gene 969); test: BSK_SAg_CD69: BioMAP Diversity Plus: SAg Assay for CD69 Biomarker Activity (AID 2283089); details: primary human HUVEC with PBMC; actives raise or lower the signal;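 on AC50: cell surface CD69 protein quantified by ELISA with fluorescence detection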
In short: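 HUVEC co-cultured with PBMC were dosed with chemical, and CD69 was measured by ELISA with fluorescence read-out 24 h later. Bidirectional curve fitting used DMSO as negative control and activity baseline.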

[2] = read-out: Monocyte Chemoattractant Protein-1 (MCP1), CCL2 (gene 6347); test: BSK_SAg_MCP1: BioMAP Diversity Plus: SAg Assay for Monocyte Chemoattractant Protein-1 (MCP1) Biomarker Activity (AID 2283090); details: primary human HUVEC with PBMC; actives raise or lower the signal
In short: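 MCP-1 levels in the endothelial–PBMC SAg co-culture were quantified by ELISA at 24 h post-dosing; both increases and decreases versus DMSO scored. Cytotoxicity monitored by SRB total protein in parallel cultures.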

[3] = read-out: E-selectin (Homo sapiens) (UniProt P16581); test: BSK_SAg_Eselectin: BioMAP Diversity Plus: SAg Assay for Eselectin Biomarker Activity (AID 2283091); details: primary human HUVEC with PBMC; actives raise or lower the signal
In short: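 Cell-surface E-selectin is read by ELISA at 24 h in the SAg co-culture of HUVEC and PBMC. Curves are fitted in both directions relative to DMSO. Parallel SRB total-protein staining tracks overt toxicity.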

[4] = read-out: Monokine induced gamma interferon (MIG), CXCL9 (gene 4283); test: BSK_SAg_MIG: BioMAP Diversity Plus: SAg Assay for Monokine induced gamma interferon (MIG) Biomarker Activity (AID 2283092); details: primary human HUVEC with PBMC; actives raise or lower the signal
In short: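 HUVEC plus human PBMC co-culture, chemicals dosed and MIG (CXCL9) quantified by ELISA at 24 h. Bidirectional curve fitting against DMSO as negative control and baseline, so both gain and loss of signal count as activity.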

[5] = read-out: Interleukin-8 (IL8), CXCL8 (gene 3576); test: BSK_SAg_IL8: BioMAP Diversity Plus: SAg Assay for Interleukin-8 (IL8) Biomarker Activity (AID 2283094); details: primary human HUVEC with PBMC; actives raise or lower the signal
In short: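 ELISA read-out of IL-8 in a primary human vascular co-culture (umbilical vein endothelium plus PBMC), taken 24 h after compound addition. Values derive from bidirectional fits against DMSO negative controls.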

[6] = BSK_SAg_Proliferation: Cell Proliferation Assessment in the BioMAP Diversity Plus: SAg Assay (AID 2283095); details: primary human HUVEC with PBMC;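 further: relative cell number as total protein by SRB absorbance in sub-confluent culture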
In short: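 Cells (endothelium plus PBMC, human primary) were dosed with chemical, cultured 96 h, fixed in 10% TCA and stained with 0.1% SRB. Absorbance at 560 nm gave relative protein, fitted bidirectionally relative to DMSO.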

[7] = BSK_SAg_SRB: Viability Assessment in the BioMAP Diversity Plus: SAg Assay (AID 2283096); details: primary human HUVEC with PBMC;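 further: cells read one day after compound addition; hits may be either gain or loss of signal compared with DMSO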
In short: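 Endothelial/PBMC primary human co-culture; compound 24 h; fix 10% TCA, stain 0.1% SRB, A560; protein content as cytotoxicity proxy; bidirectional curve fit, DMSO = baseline.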

[8] = biological target: human CYP2A6, CYP2A6 (gene 1548) (UniProt P11509); test: NVS_ADME_hCYP2A6: NovaScreen (NVS) CYP450-related Enzyme Activity (ADME) Assay for human CYP2A6 (AID 2283099; active means hit-call score of the fitted dose curve at least 0.9, where 1 is the maximum)
In short: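 Compounds screened at 10 uM (duplicate) and, if active, titrated to a 20 uM top concentration against insect-cell-expressed CYP2A6. Loss of fluorescent product signal after 0.5 h, relative to acetonitrile baseline, indicates inhibition.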

[9] = biological target: Cytochrome P450 2C19 (Homo sapiens) (UniProt P33261); test: NVS_ADME_hCYP2C19: NovaScreen (NVS) CYP450-related Enzyme Activity (ADME) Assay for human CYP2C19 (AID 2283113; active means hit-call score of the fitted dose curve at least 0.9, where 1 is the maximum;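 further: potency for inhibition seen as loss of fluorescent signal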)
In short: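 Compounds first screened in duplicate at 10 uM, then confirmed in concentration series. Insect-cell-expressed human CYP2C19 turned over a fluorogenic substrate, and fluorescence was read after 1 h. Inhibition taken as signal loss relative to acetonitrile.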

[10] = biological target: human CYP2D6, CYP2D6 (gene 1565) (UniProt P10635); test: NVS_ADME_hCYP2D6: NovaScreen (NVS) CYP450-related Enzyme Activity (ADME) Assay for human CYP2D6 (AID 2283107; active means hit-call score of the fitted dose curve at least 0.9, where 1 is the maximum)
In short: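 Fluorescence readout of recombinant CYP2D6 (insect-cell derived) activity after 1 h incubation with test chemical. Acetonitrile served as baseline, loss-of-signal direction. Single-concentration duplicate screening at 10 uM preceded concentration-response retesting.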

[11] = biological target: human CYP2C9, CYP2C9 (gene 1559) (UniProt P11712); test: NVS_ADME_hCYP2C9: NovaScreen (NVS) CYP450-related Enzyme Activity (ADME) Assay for human CYP2C9 (AID 2283108; active means hit-call score of the fitted dose curve at least 0.9, where 1 is the maximum)
In short: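 Cell-free assay of recombinant human CYP2C9 produced in Sf9 cells, with enzyme activity read by fluorescence intensity 0.75 h after compound addition. Loss of signal versus an acetonitrile negative control indicates inhibition. Primary screen used 10 uM in duplicate; actives were retested in concentration series.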

Measured: AC50

Sequence of E-selectin (Homo sapiens) (P16581 whole entry, looked up): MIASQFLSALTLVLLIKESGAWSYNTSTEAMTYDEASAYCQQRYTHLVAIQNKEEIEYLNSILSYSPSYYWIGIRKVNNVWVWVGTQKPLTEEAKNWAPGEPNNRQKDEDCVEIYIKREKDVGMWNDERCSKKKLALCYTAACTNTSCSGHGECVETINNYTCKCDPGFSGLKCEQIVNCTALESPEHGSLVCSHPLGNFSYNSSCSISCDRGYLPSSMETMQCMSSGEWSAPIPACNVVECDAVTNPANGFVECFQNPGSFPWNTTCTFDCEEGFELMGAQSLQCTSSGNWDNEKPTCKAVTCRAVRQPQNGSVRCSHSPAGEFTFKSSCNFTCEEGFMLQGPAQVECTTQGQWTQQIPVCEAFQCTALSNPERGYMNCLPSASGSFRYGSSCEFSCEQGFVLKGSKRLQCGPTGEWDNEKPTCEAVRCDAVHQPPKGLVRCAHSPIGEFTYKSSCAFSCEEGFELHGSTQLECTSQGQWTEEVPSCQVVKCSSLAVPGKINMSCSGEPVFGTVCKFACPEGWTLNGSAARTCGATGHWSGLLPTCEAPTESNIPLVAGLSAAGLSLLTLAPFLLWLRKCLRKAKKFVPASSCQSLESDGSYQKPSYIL
Sequence of human CYP2A6, CYP2A6 (gene 1548) (P11509 whole entry, looked up): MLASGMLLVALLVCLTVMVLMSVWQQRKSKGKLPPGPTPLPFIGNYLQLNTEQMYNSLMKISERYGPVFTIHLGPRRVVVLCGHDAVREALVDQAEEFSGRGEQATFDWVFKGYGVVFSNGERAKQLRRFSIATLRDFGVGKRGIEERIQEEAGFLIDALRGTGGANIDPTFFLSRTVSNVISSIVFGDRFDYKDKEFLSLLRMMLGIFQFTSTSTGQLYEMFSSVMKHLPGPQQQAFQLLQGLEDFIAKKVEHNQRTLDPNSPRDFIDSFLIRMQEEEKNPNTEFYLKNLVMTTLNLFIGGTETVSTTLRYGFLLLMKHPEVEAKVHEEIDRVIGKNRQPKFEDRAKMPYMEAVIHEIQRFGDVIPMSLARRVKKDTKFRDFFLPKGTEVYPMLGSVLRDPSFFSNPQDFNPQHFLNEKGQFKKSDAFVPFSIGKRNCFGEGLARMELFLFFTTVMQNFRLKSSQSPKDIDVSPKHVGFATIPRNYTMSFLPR
Sequence of human CYP2C9, CYP2C9 (gene 1559) (P11712 whole entry, looked up): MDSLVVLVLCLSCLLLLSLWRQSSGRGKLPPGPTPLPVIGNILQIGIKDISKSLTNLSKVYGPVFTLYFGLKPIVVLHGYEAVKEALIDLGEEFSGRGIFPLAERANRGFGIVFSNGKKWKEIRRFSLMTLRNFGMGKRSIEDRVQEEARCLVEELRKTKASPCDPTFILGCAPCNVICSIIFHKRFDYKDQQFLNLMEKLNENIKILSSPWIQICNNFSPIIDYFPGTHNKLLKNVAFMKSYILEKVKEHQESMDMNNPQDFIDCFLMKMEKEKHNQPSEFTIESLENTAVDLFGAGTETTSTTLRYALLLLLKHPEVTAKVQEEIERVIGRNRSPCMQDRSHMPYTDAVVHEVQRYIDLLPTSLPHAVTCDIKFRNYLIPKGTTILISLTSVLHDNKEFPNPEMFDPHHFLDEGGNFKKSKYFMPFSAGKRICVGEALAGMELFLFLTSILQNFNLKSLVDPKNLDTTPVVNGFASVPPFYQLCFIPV
Sequence of human CYP2D6, CYP2D6 (gene 1565) (P10635 whole entry, looked up): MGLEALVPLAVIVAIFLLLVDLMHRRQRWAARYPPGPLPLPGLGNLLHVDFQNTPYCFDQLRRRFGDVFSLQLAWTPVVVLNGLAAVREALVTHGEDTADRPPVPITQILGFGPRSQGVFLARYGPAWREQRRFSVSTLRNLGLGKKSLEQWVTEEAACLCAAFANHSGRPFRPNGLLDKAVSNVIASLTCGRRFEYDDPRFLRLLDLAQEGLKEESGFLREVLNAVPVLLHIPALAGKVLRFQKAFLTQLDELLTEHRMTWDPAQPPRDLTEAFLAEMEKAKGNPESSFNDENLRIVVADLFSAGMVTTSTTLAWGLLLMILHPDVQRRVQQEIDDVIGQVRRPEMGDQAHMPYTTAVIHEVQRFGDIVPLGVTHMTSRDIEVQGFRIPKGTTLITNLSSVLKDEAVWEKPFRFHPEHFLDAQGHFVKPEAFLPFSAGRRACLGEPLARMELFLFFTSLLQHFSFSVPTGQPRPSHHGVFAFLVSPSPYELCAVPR

CCOS(=O)(=O)OCC
not listed: [8] | [9] | [10] | [11]
inactive: all other assays above

O=C(O)C(F)(F)OC(F)(F)C(F)(F)OC(F)(F)F
not listed: [8] | [9] | [10] | [11]
inactive: all other assays above

CN(C)C(=O)Cl
not listed: [9] | [10] | [11]
inactive: all other assays above

ClC(Cl)=C(c1ccc(Cl)cc1)c1ccccc1Cl
active: [1] 14.6 µM | [2] 25.9 µM | [3] 20 µM | [4] 20 µM | [5] 20 µM | [6] 6.98 µM | [7] 30.3 µM

CCCCc1ccccc1
not listed: [8] | [9] | [10] | [11]
inactive: all other assays above

CCNc1nc(Cl)nc(NC(C)(C)C)n1
active: [2] 6.26 µM | [9] 6.82 µM
not listed: [8] | [10] | [11]
inactive: all other assays above

C=CC(=O)OCC(F)(F)C(F)F
active: [1] 38.5 µM and 30 µM | [2] 34.3 µM and 20.4 µM | [3] 30.4 µM and 17.6 µM | [4] 53.5 µM and 45.4 µM | [5] 20.7 µM and 9.88 µM | [6] 13.4 µM and 6.25 µM
inactive: [7]

ClC(Cl)c1ccccc1
not listed: [8] | [9] | [10] | [11]
inactive: all other assays above

Nc1cc2c3c(c1)C(c1ccccc1)=N[C@@H](NC(=O)c1cccnc1)C(=O)N3CC2
inactive: [2] | [4] | [5] | [6] | [7]
active: [1] 0.837 µM | [3] 1.12 µM

c1ccc2c(c1)sc1ccccc12
not listed: [8] | [9] | [10] | [11]
inactive: all other assays above

CC(C)Nc1ccc(Nc2ccccc2)cc1
inactive: [10]
active: [1] 3.37 µM | [2] 6.2 µM | [3] 5.98 µM | [4] 9.5 µM | [5] 5.34 µM | [6] 0.0375 µM | [7] 14.1 µM | [11] 2.66 µM | [9] 3.42 µM
